BoNT-F LC inh: blocks Botulinum neurotoxin F light chain protease. Multiplex microsphere protease cleavage assay, flow cytometry. inhibition, % at 10 µM. 360,000 compounds, 0.22% hits. AID 588497; in the data active means inhibition above about 35%, passing the limit was not always enough; inconclusive means no clear call, values can overlap the other calls; further: plate controls were buffer without enzyme for full effect and enzyme alone for no effect
Bead autofluor: counter-screen for toxin protease inhibitors: compound fluorescence | compound autofluorescence counterscreen, microsphere flow cytometry; hits give high values | fluorescence intensity (test concentration not listed) | 360,000 compounds, 3.1% hits; in the data active means fluorescence intensity above about 16000; inconclusive means no clear call, values can overlap the other calls
Anthrax LF inh2: anthrax lethal factor protease inhibition | P15917 | multiplex microsphere protease cleavage assay, LF | inhibition, % at 10 µM | 360,000 compounds, 0.12% hits; further: plate controls were buffer without enzyme for full effect and enzyme alone for no effect
BoNT-A LC inh2: inhibitors of Botulinum neurotoxin A light chain protease; multiplex microsphere protease substrate cleavage, flow cytometry; inhibition, % at 10 µM; 360,000 compounds, 0.17% hits; AID 588499; further: plate controls were buffer without enzyme for full effect and enzyme alone for no effect
MazEF act: MazEF (E. coli) toxin RNase activation. P0AE70. FAM/BHQ RNA-DNA oligo cleavage fluorescence, 5 h. activation, % at 20 µM. 350,000 compounds, 0.32% hits. AID 504720; in the data active means activation above about 50%
Target sequence (P0AE70 whole entry, looked up): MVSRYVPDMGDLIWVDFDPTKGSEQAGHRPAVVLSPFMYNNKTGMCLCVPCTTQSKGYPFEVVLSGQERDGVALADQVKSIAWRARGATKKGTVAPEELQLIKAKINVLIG
* marks the source's active call; other numbers are inactive results; ? = inconclusive; . = not tested or not shown; + = active, no number. Only some compounds are listed: those with a hit (about 3.6% of all), similar ones and a draw of the others. Unless noted, no stated cut-off is given here; in the data, active means inhibition above about 30%; inconclusive means no clear call, values can overlap the other calls; inactive means below that.

SMILES | BoNT-F LC inh | Bead autofluor | Anthrax LF inh2 | BoNT-A LC inh2 | MazEF act
O=C(NCc1ccc(F)cc1)c1[nH]c(C(F)(F)F)nc1-c1ccccc1 | -12 | 5690 | -5 | 0 | .
CCCOc1ccc(C(=O)CCCC(=O)c2ccc(OCCC)cc2)cc1 | -10 | 3063 | -3 | 0 | -3
Cn1c(=O)c2c(nc(CN3CCN(C(c4ccccc4)c4ccccc4)CC3)n2CC(N)=O)n(C)c1=O | 1 | 21667* | 2 | 2 | -4
COc1ccc(N(CC(=O)Nc2cc(Cl)ccc2OC)S(=O)(=O)c2c(C)noc2C)cc1 | -5 | 20289* | -3 | ? | -5
CCOC(=O)c1c(NC(=O)Nc2cccc(Cl)c2)sc(C)c1C | -4 | 23460* | -5 | -2 | 8
Cn1cc(C(CC(=O)O)C(=O)O)c2ccccc21 (centres undefined) | -2 | 23907* | 2 | 0 | 3
O=C(c1ccc(Br)s1)N1CCN(C/C=C/c2ccccc2)CC1 | -8 | 22315* | -1 | -4 | 0
Cc1ccc(-c2nc(CCN3C(=O)c4ccccc4C3=O)cs2)cc1 | -4 | 23490* | -5 | ? | -10
CC(C)(C)c1nnc(NC(=O)C2CCN(C(=O)c3ccco3)CC2)s1 | -2 | 4322 | -4 | -3 | 5
COC(=O)c1ccccc1NC(=O)CSc1nc2ccsc2c(=O)n1CCCCC(=O)O | -7 | 3286 | -1 | -1 | -11
O=C(CSc1ccccn1)Nc1ccc(Br)cn1 | 1 | 2656 | 1 | 0 | 9
CN(c1ccc(F)cc1)S(=O)(=O)c1ccc(Cl)c(C(=O)NC2(C)CCS(=O)(=O)C2)c1 (centres undefined) | -6 | 9595 | -1 | -2 | 1
Cc1ccccc1NC(=O)N1CCCC(c2nc(-c3ccc(C(C)C)cc3)no2)C1 (centres undefined) | -3 | 23120* | -3 | 0 | -4
Cc1ccc(C2=NN(CC(=O)O)C(=O)CC2)cc1 | 50* | 3944 | 3 | 3 | 13
CC1(C)CC(=O)C(C=NCCN2CCN(C(=O)Cc3ccc(F)cc3)CC2)=C(O)C1 | 0 | 19988* | 3 | -1 | -4
Cc1ccc(NC(=O)NNC(=O)Cn2nc(-c3ccccc3)c(-c3ccccc3)c(C#N)c2=O)cc1 | 2 | 3132 | 5 | -1 | 0
Cc1ccc(-n2c(C3CC3c3ccc(Cl)cc3)n[nH]c2=S)cc1 (centres undefined) | -6 | 23745* | 1 | -4 | -8
O=C(c1ccc(Cn2cc([N+](=O)[O-])cn2)o1)N1N=C(C(F)F)CC1(O)C(F)F (centres undefined) | 4 | 22404* | 0 | 4 | -1
COc1ccc(Cl)cc1Nc1nc(N)nc(C(F)(F)F)n1 | -12 | 12088 | -6 | -2 | -2
CCN1CCN(C(=O)CN(C)S(=O)(=O)c2ccc(OC)c(C)c2)CC1 | 5 | 10781 | 2 | 1 | -14
Cc1cc(C)n(Cc2ccc(NC(=O)c3c([N+](=O)[O-])c(C)nn3C)cc2)n1 | 4 | 21819* | -2 | 4 | 5
CCn1c(CC(C)C)n[nH]c1=S | 0 | 3588 | 5 | 0 | 6
C=CCn1c(SCC(=O)N2CCC(C)CC2)nc2c([nH]c3ccccc32)c1=O | 2 | 3313 | -6 | 0 | 8
O=C(COC(=O)c1cc(=O)[nH]c2ccccc12)Nc1ccccc1F | -2 | 4209 | 1 | 0 | 10
Cc1ccc(C(=O)NC(C)c2ccc3c(c2)OCO3)s1 (centres undefined) | -3 | 4079 | -2 | 0 | 2
SMILES | BoNT-F LC inh | Bead autofluor | Anthrax LF inh2 | BoNT-A LC inh2 | MazEF act
COC(=O)c1ccccc1NC(=O)Cn1c(SC)c(F)cnc1=O | 5 | 19945* | -1 | 1 | -4
O=C(NCCCn1ccnc1)c1ccco1 | -6 | 24362* | -4 | -4 | 2
O=C(C1=C(O)C(=O)N(CCCn2ccnc2)C1c1cccc(Br)c1)c1ccco1 (centres undefined) | 12 | 3240 | 7 | 9 | -2
CC(C)CNC(=S)NNC(=O)c1ccc(OC(F)F)cc1 | 0 | 23366* | 0 | 0 | -5
COc1cc(C(C[N+](=O)[O-])c2c(C)[nH]c3ccccc23)cc(OC)c1OC (centres undefined) | -3 | 21574* | -2 | 0 | 2
COc1ccc(/C(O)=C2\C(=O)C(=O)N(CCN3CCOCC3)C2c2ccccc2OC)cc1 (centres undefined) | 0 | 2432 | 1 | 0 | 4
CCOC(=O)C1CCCN(C(=O)c2cn(CC)c3ccc(S(=O)(=O)N4CCCC4)cc3c2=O)C1 (centres undefined) | -2 | 16154* | -4 | 1 | 4
CCc1cc(C(=O)NC(C)C2CCCO2)cs1 (centres undefined) | -2 | 6538 | -1 | -4 | 0
CCOc1ccc(C(=O)N2CCc3ccccc32)cc1OCC | -14 | 3411 | -1 | -2 | 0
COc1ccc(CN2C(=O)C(CC(=O)NCCc3ccccn3)CC(C(=O)N3CCCCCC3)=C2C)cc1 (centres undefined) | -5 | 5912 | 1 | 2 | .
CCOc1c(Cl)cc(CNCC(O)c2ccccc2)cc1OC (centres undefined) | -5 | 2115 | 0 | 0 | 3
O=C(CCN1C(=O)C2CC=CCC2C1=O)NC1CCCCC1 (centres undefined) | 0 | 6617 | -1 | -1 | -1
CC(C)n1c(CCCO)nc2ccccc21 | -8 | 24524* | -1 | -4 | 7
COc1cc2[nH]c(=S)n(NC(=O)c3ccccc3)c(=O)c2cc1OC | 0 | 16796* | 0 | -1 | 8
Cc1nn(C(C)c2n[nH]c(=S)n2-c2ccc(F)cc2)c(C)c1[N+](=O)[O-] (centres undefined) | -6 | 17161* | -2 | -3 | -4
Cc1c(Br)ccc(NC(=O)CCN2C(=O)C3C4CCC(C4)C3C2=O)c1C (centres undefined) | -1 | 23010* | -5 | ? | -1
CC(c1cccs1)N(C(=O)Nc1ccccc1)C1CCCCC1 (centres undefined) | 3 | 21824* | 0 | 1 | -6
CN(/N=C/c1cccnc1)c1cnn(-c2ccc(F)c(Cl)c2)c(=O)c1Cl | 36* | 11535 | -20 | ? | -4
O=C1NC[C@H](CCCCN2CCN(CC3CCCCC3)C(=O)C2=O)N(CCc2ccccc2)C1=O | -5 | 5394 | -5 | 0 | .
CC(C)CNS(=O)(=O)c1ccc(S(=O)(=O)N2CCCN(Cc3ccccc3)C2)cc1 | -6 | 21949* | 0 | -5 | -7
COC(=O)Nc1sc2c(c1C(=O)NC1CC1)CCCCCC2 | 0 | 16545* | -2 | 0 | 2
CCCNC(=O)CNC(=O)c1ccc(C#N)cc1 | 5 | 3990 | 3 | 1 | 9
Cc1ccccc1NC(=O)c1cccc(C(=O)Nc2ccccc2C)c1 | ? | 4155 | -7 | 4 | 2
CCOc1ccccc1N1CCN(C(=O)c2ccccc2OCc2c(C)noc2C)CC1 | 5 | 5005 | -2 | 2 | -24
O=C(CCCCC(=O)OCC1CCCO1)OCC1CCCO1 (centres undefined) | 12 | 3610 | 0 | 0 | 3
COc1cc(C)c(CN2CCN(c3ccccc3)CC2)cc1C | -9 | 17583* | -2 | -4 | -19
COc1ccccc1NC(=O)NC(N)=O | -3 | 21653* | 0 | 0 | 2
CCN1C(=O)[C@@H]2[C@@H](c3ccc(SC4CCCCC4)cc3)N3CCCC[C@@]3(C(=O)OC)[C@@H]2C1=O | 27 | 16473* | 7 | -2 | -174
Cc1nn(Cc2cccc(C(=O)O)c2)c(C)c1[N+](=O)[O-] | -2 | 4372 | -3 | 0 | 3
